Results from PubChem BioAssay AID2330 (Broad Institute, 2010).
Hit rate of the full screen: of about 37,000 compounds, about 2,800 (7.6%) were called active. Inconclusive results (about 1%) are left out. The sample holds actives, similar compounds and a random draw of the others, so the mix is not that of the screen. Unmarked numbers belong to inactive results. Rule as the data show it: active = inhibition above about 80%; inconclusive = no clear call, values can overlap the other calls; inactive = below that.

Assay: NOMO-1 AML cell viability reduction, primary screen, STK33 inhibitor project, CellTiter-Glo luminescence (AID 2330)
Conditions: NOMO-1 AML viability, 72 h, active compounds read high, concentration not given here

Compound	inhibition
Cn1c(Cc2csc(N)n2)nnc1SC/C=C/c1ccccc1	23.5%
C[C@@H]1CN([C@@H](C)CO)C(=O)c2cccc(NC(=O)c3nc4ccccc4s3)c2O[C@@H]1CN(C)Cc1ccc(Cl)c(Cl)c1	87.1% (active)
COc1cc(NC(=O)COc2ccc(Cl)cc2C)c(OC)cc1Cl	-5.6%
Cc1noc(C)c1S(=O)(=O)Nc1ccc2c(c1)CC(=O)N([C@@H](C)CO)C[C@@H](C)[C@@H](CN(C)C(=O)Nc1ccc(C(F)(F)F)cc1)O2	14.7%
COc1ccc(CN(C)C[C@@H]2Oc3ccc(NC(=O)c4ccncc4)cc3CC(=O)N([C@H](C)CO)C[C@H]2C)cc1	13.5%
Cc1ccc(NC(=O)COc2ccccc2C)c([N+](=O)[O-])c1	-19.4%
COc1ccc(NC(=S)NCc2cc(C)n(C)n2)cc1OC	6.06%
Cc1ccc(S(=O)(=O)Nc2cccc3c2O[C@@H](CN(C)CC2CCCCC2)[C@H](C)CN([C@@H](C)CO)C3=O)cc1	10.5%
CC(C)NC(=O)N(C)C[C@H]1Oc2ccc(NC(=O)Cn3cnnn3)cc2CC(=O)N([C@H](C)CO)C[C@H]1C	36.1%
C[C@H]1CN([C@@H](C)CO)C(=O)Cc2cc(NC(=O)Nc3ccc(C(F)(F)F)cc3)ccc2O[C@@H]1CN(C)S(=O)(=O)c1ccc(Cl)cc1	105% (active)
COC(=O)c1ccc(C(=O)OC)c(NC(=O)COc2ccc(C)cc2)c1	13.3%
C[C@@H]1CN([C@@H](C)CO)C(=O)c2cccc(NC(=O)CCCCCC(=O)Nc3ccccc3N)c2O[C@H]1CN(C)C(=O)Nc1cccc2ccccc12	10.8%
COC(=O)c1c(-c2cccnc2)csc1NC(=O)c1cc(-c2ccc(C)o2)nc2ccccc12	86.9% (active)
O=C1Cc2ccc(F)cc2CC1C1=Cc2ccc(F)cc2CC1 (stereo not given)	114% (active)
Cc1noc(C)c1NC(=O)Nc1ccc2c(c1)CC(=O)N([C@H](C)CO)C[C@@H](C)[C@@H](CN(C)Cc1ccc(C(F)(F)F)cc1)O2	25.7%
C[C@@H]1CN([C@H](C)CO)C(=O)c2cc(NC(=O)CCN3CCOCC3)ccc2O[C@H]1CN(C)Cc1ccc(Oc2ccccc2)cc1	5.92%
O=C(CC(C(=O)O)N1CCNCC1)Nc1cccc(Cl)c1 (stereo not given)	9.13%
Cc1ccc(S(=O)(=O)Nc2ccc3c(c2)C(=O)N([C@@H](C)CO)C[C@H](C)[C@@H](CN(C)Cc2ccc4c(c2)OCO4)O3)cc1	24.6%
CCC/C=C/C=C/C1CC(O)C(O)C1C(=O)O (stereo not given)	4.09%
Cc1ccc(S(=O)(=O)Nc2cccc3c2O[C@H](CN(C)C(=O)Nc2ccc(C(F)(F)F)cc2)[C@@H](C)CN([C@@H](C)CO)C3=O)cc1	-0.901%
O=C(c1cc2ccccc2oc1=O)N(Cc1ccc(F)cc1)Cc1ccco1	-0.0617%
O=[N+]([O-])c1ccc(NCCNCc2cccnc2)cc1	-20%
Cc1ccc(S(=O)(=O)N(C)C[C@H]2OCCCC[C@@H](C)Oc3ccc(NS(C)(=O)=O)cc3C(=O)N([C@H](C)CO)C[C@@H]2C)cc1	20.5%
CCOC(=O)c1c(CN2CCOCC2)nc2c3ccccc3ccn12	-2.66%
C[C@H]1CN([C@@H](C)CO)C(=O)c2cc(NC(=O)C3CC3)ccc2O[C@@H]1CN(C)Cc1ccc(Oc2ccccc2)cc1	16.2%

Compound	inhibition
C[C@H]1CN([C@@H](C)CO)C(=O)c2cc(NC(=O)Nc3ccc4c(c3)OCO4)ccc2O[C@@H]1CN(C)Cc1ccc(Oc2ccccc2)cc1	102% (active)
C[C@@H]1CN([C@H](C)CO)C(=O)c2cccc(NC(=O)NC3CCCCC3)c2O[C@@H]1CN(C)CC1CCCCC1	-0.946%
COc1ccc(CN(C)C[C@H]2Oc3c(NC(=O)NC4CCCCC4)cccc3C(=O)N([C@@H](C)CO)C[C@@H]2C)cc1	48.8%
COc1cc(O[C@@H]2O[C@H](CO[C@H]3OC[C@](O)(COC(=O)c4ccc(O)c(OC)c4)[C@H]3O)[C@@H](O)[C@H](O)[C@H]2O)ccc1O	120% (active)
C[C@@H]1CN([C@H](C)CO)C(=O)Cc2cc(NC(=O)CCN3CCOCC3)ccc2O[C@@H]1CN(C)S(C)(=O)=O	5.67%
COc1ccc(NC(=O)Nc2ccc3c(c2)CC(=O)N([C@H](C)CO)C[C@H](C)[C@H](CN(C)S(=O)(=O)c2ccc(OC)cc2)O3)cc1	23.1%
C/C=C(/C)C(=O)OC1Cc2c(ccc3ccc(=O)oc23)OC1(C)C (stereo not given)	9.99%
C[C@H](CO)N1C[C@H](C)[C@@H](CN(C)C(=O)Nc2ccc3c(c2)OCO3)Oc2c(cccc2N(C)C)C1=O	13.3%
C[C@H](CO)N1C[C@H](C)[C@H](CN(C)Cc2ccc(C(=O)Nc3ccccc3N)cc2)Oc2ccc(NS(C)(=O)=O)cc2C1=O	50.3%
CCc1cc(C(=O)OC)c(NC(=S)Nc2ccc(OC)cc2[N+](=O)[O-])s1	22.2%
C[C@H]1CN([C@@H](C)CO)C(=O)c2cccc(NS(=O)(=O)c3ccccc3)c2O[C@@H]1CN(C)C(=O)Nc1ccc(C(F)(F)F)cc1	-8.64%
C[C@H]1CN([C@@H](C)CO)C(=O)Cc2cc(NC(=O)Nc3ccccc3)ccc2O[C@H]1CN(C)Cc1ccncc1	19.2%
C[C@H]1CN([C@@H](C)CO)C(=O)Cc2cc(NC(=O)Nc3ccc(F)cc3)ccc2O[C@H]1CN(C)S(=O)(=O)c1ccc(F)cc1	126% (active)
COc1cc(-c2coc3cc(O[C@@H]4O[C@H](CO)[C@@H](O)[C@H](O)[C@H]4O)c(OC)c(O)c3c2=O)cc(O)c1OC	-24%
CCCN(Cc1cc2cccc(C)c2[nH]c1=O)S(C)(=O)=O	10.7%
Cc1ccc(S(=O)(=O)Nc2ccc3c(c2)C(=O)N([C@@H](C)CO)C[C@@H](C)[C@@H](CN(C)Cc2ccc(C(=O)Nc4ccccc4N)cc2)O3)cc1	110% (active)
O=C(CSc1nnc(-c2cccs2)n1-c1ccccc1Cl)Nc1cccc(C(=O)O)c1	-8.58%
Cc1ccc(-c2nc(S(=O)(=O)c3ccc(Br)cc3)c(SCC(N)=O)o2)cc1	11.1%
Cc1ccc(S(=O)(=O)N(C)C[C@@H]2Oc3c(NC(=O)Nc4c(C)noc4C)cccc3C(=O)N([C@@H](C)CO)C[C@@H]2C)cc1	22.7%
NC(=O)CSc1nnc(-c2ccccc2F)n1-c1ccccc1	26.5%
COC(=O)c1c(NC(=O)c2cc(-c3ccccn3)nc3ccc(Br)cc23)sc(C(=O)N(C)C)c1C	85.7% (active)
CC(C)(C)c1ccc(OCC(=O)NCc2ccccn2)c(Br)c1	43.9%
C[C@@H]1CN([C@@H](C)CO)C(=O)Cc2cc(NC(=O)Cc3ccccc3)ccc2O[C@@H]1CN(C)Cc1ccc(Oc2ccccc2)cc1	127% (active)
COc1ccccc1NC(=O)c1ccc(OCC(=O)Nc2ccccc2F)cc1	2.43%
C[C@@H]1CN([C@H](C)CO)C(=O)Cc2cc(NC(=O)c3ccncc3)ccc2O[C@H]1CN(C)Cc1ccc(-c2ccccc2)cc1	111% (active)
